Experimental findings from paper PMC8384837, “Expanding the binding specificity for RNA recognition by a PUF domain” are described below.

What all share (test): yeast three-hybrid, YBZ-1, SC-Leu-His + 0.5 mM 3-AT, 4 days
Conditions in all cases: tags: N-Gal4 AD-HA kept; label: inside an RPR1-promoter hybrid RNA with tandem MS2 sites; ssRNA

Assay [1] concerns the target PUM1 PUF domain R4-PHS (Homo sapiens, UniProt Q14671 828-1176, N971P;Q975S). The procedure, abridged:
(§1)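 Pumilio-1 PUF domain libraries, randomized (NNK) at the three base-contacting residues of each repeat, were co-expressed with matching RNA elements from a centromeric plasmid in strain YBZ-1 (LexA–MS2 coat fusion, HIS3 reporter). Transformants were plated on SC-Leu (input) and SC-Leu-His + 0.5 mM 3-AT (selection) for four days, and repeat regions were PCR-amplified and Illumina-sequenced. The interaction score is the log2 change in variant frequency from input to selection, with pseudocount 1 where absent.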

In assay [2] the target is PUM1 PUF domain R2-RRH (Homo sapiens, UniProt Q14671 828-1176, N899R;Y900R;Q903H). The procedure, abridged:
as §1

Assay [3] has as its target PUM1 PUF domain R7-KRC (Homo sapiens, UniProt Q14671 828-1176, S1079K;N1080R;E1083C). A digest of the protocol: as §1
Assay [4] concerns the target PUM1 PUF domain R7-RSV (Homo sapiens, UniProt Q14671 828-1176, S1079R;N1080S;E1083V). The procedure, abridged:
as §1

The target of assay [5] is PUM1 PUF domain R1-RGV (Homo sapiens, UniProt Q14671 828-1176, S863R;R864G;Q867V). A digest of the protocol:
as §1

For assay [6], the target named is PUM1 PUF domain R3-ARS (Homo sapiens, UniProt Q14671 828-1176, C935A;Q939S). The procedure, abridged: as §1
The target in assay [7] is PUM1 PUF domain R4-API (Homo sapiens, UniProt Q14671 828-1176, N971A;H972P;Q975I). The procedure, abridged:
as §1

In assay [8] the target is PUM1 PUF domain R4-DRG (Homo sapiens, UniProt Q14671 828-1176, N971D;H972R;Q975G). The procedure, abridged: as §1
In assay [9] the target is PUM1 PUF domain R5-GTQ (Homo sapiens, UniProt Q14671 828-1176, C1007G;R1008T). The procedure, abridged:
as §1

The target in assay [10] is PUM1 PUF domain R7-LNG (Homo sapiens, UniProt Q14671 828-1176, S1079L;E1083G). A digest of the protocol: as §1

Turning to “GGCUAGAACUAGUGGAUCCCCCGGCGCCCGGCGGCUCGAGCCCGGGUAAGUGUAUAUAGUCUGCAUGCCGCCGGGCGCCAUGCCUGCAGGUCGACUCUAGAAAACAUG”, in [1], the binding signal was 7.03 log2 enrichment (interaction score).

With “GGCUAGAACUAGUGGAUCCCCCGGCGCCCGGCGGCUCGAGCCCGGGUAAGUGUAAAGAGUCUGCAUGCCGCCGGGCGCCAUGCCUGCAGGUCGACUCUAGAAAACAUG”, the binding signal in [2] was 3.09 log2 enrichment (interaction score).

As to “GGCUAGAACUAGUGGAUCCCCCGGCGCCCGGCGGCUCGAGCCCGGGUAAGUCUAAAUAGUCUGCAUGCCGCCGGGCGCCAUGCCUGCAGGUCGACUCUAGAAAACAUG”, the binding signal in assay [3] is 4.66 log2 enrichment (interaction score); in assay [4] it was 1.68 log2 enrichment (interaction score).

As to “GGCUAGAACUAGUGGAUCCCCCGGCGCCCGGCGGCUCGAGCCCGGGUAAGUGUAAAUUGUCUGCAUGCCGCCGGGCGCCAUGCCUGCAGGUCGACUCUAGAAAACAUG”, the binding signal in assay [5] was 2.5 log2 enrichment (interaction score).

Take “GGCUAGAACUAGUGGAUCCCCCGGCGCCCGGCGGCUCGAGCCCGGGUAAGUGUAAAAAGUCUGCAUGCCGCCGGGCGCCAUGCCUGCAGGUCGACUCUAGAAAACAUG”: the binding signal in assay [2] is 0.36 log2 enrichment (interaction score).

With “GGCUAGAACUAGUGGAUCCCCCGGCGCCCGGCGGCUCGAGCCCGGGUAAGUGUAAGUAGUCUGCAUGCCGCCGGGCGCCAUGCCUGCAGGUCGACUCUAGAAAACAUG”, the binding signal in [6] is 0.93 log2 enrichment (interaction score).

For the sequence “GGCUAGAACUAGUGGAUCCCCCGGCGCCCGGCGGCUCGAGCCCGGGUAAGUGUAAAUCGUCUGCAUGCCGCCGGGCGCCAUGCCUGCAGGUCGACUCUAGAAAACAUG”, the binding signal in assay [5] is 2.51 log2 enrichment (interaction score).

For “GGCUAGAACUAGUGGAUCCCCCGGCGCCCGGCGGCUCGAGCCCGGGUAAGUGUAAAUAGUCUGCAUGCCGCCGGGCGCCAUGCCUGCAGGUCGACUCUAGAAAACAUG”, the binding signal in assay [1] is 5.43 log2 enrichment (interaction score); in assay [7], 3.05 log2 enrichment (interaction score); in [6], 4.04 log2 enrichment (interaction score); in [8], 2.71 log2 enrichment (interaction score); in assay [9] it was 2.12 log2 enrichment (interaction score).

Consider “GGCUAGAACUAGUGGAUCCCCCGGCGCCCGGCGGCUCGAGCCCGGGUAAGUGUAAUUAGUCUGCAUGCCGCCGGGCGCCAUGCCUGCAGGUCGACUCUAGAAAACAUG”, for which the binding signal in assay [6] was 1.78 log2 enrichment (interaction score).

For the sequence “GGCUAGAACUAGUGGAUCCCCCGGCGCCCGGCGGCUCGAGCCCGGGUAAGUUUAAAUAGUCUGCAUGCCGCCGGGCGCCAUGCCUGCAGGUCGACUCUAGAAAACAUG”, the binding signal in [4] was 2.32 log2 enrichment (interaction score); in assay [10], 6.18 log2 enrichment (interaction score).

Regarding “GGCUAGAACUAGUGGAUCCCCCGGCGCCCGGCGGCUCGAGCCCGGGUAAGUGUUAAUAGUCUGCAUGCCGCCGGGCGCCAUGCCUGCAGGUCGACUCUAGAAAACAUG”, in assay [9], the binding signal is 2.42 log2 enrichment (interaction score).
